Values joined by “and” are separate entries in the source; they are usually repeats but may differ in a detail not shown here. Equal values may be shown once. The whole screen tested about 16,000 compounds, of which about 5,700 (36%) were called active. Not shown: some 24% with an inconclusive outcome. The list shows a part of the results. A number with no mark means an inactive call. Calls follow the shape of the dose curve; as a rule, active = well fitted curve in the direction sought with a large enough effect; inconclusive = small, poorly fitted or top-dose-only effect, or effect the other way; inactive = no such curve, though single readings can be large or run the other way.
% is scaled to controls: 0 for no effect and ±100 for the full control effect.

The target in the assay is Cytochrome P450 1A2 (Homo sapiens) (UniProt P05177). The assay is described as follows: Cytochrome panel assay with activity outcomes. Particulars: recombinant CYP, pro-luciferin dealkylation, luminescence, p450-cyp1a2; series mostly up to 57.1 µM; activity, negative = inhibition: at the top concentration.
Sequence of Cytochrome P450 1A2 (Homo sapiens) (P05177 whole entry, looked up): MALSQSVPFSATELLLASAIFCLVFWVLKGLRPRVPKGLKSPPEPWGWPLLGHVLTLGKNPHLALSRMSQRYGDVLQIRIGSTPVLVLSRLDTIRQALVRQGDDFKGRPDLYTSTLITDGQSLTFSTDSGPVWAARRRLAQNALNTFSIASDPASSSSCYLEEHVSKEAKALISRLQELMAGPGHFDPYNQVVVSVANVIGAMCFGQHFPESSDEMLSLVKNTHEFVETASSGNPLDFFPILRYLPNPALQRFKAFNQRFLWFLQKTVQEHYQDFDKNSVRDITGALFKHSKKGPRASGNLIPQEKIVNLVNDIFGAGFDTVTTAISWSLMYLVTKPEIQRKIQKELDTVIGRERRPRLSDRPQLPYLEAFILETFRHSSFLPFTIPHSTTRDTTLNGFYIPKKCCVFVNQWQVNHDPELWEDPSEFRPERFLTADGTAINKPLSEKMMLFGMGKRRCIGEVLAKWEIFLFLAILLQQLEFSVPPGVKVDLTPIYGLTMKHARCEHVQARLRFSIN
Consider `CCCNC(=O)OC[C@@H]1O[C@H](CCO/N=C\c2ccc(C(=O)N3[C@H](c4ccc(C)cc4)[C@@H](C)CC[C@H]3C(=O)OC)cc2)C=C[C@@H]1Oc1ccc(OC)cc1`, for which the activity, negative = inhibition is -5.52% [at 11.4 µM].
On to `CCCCN(CC)Cc1ccc(CNC(=O)Nc2ccc(OC)cc2OC)o1`, for which the “activity, negative = inhibition” value is -6.55%.
Regarding `O=C(O)[C@@H]1[C@H](C(=O)O)[C@H]2C(=O)C=C[C@H]1N2Cc1ccccc1`, the activity, negative = inhibition was -3.91% [at 2.29 µM].
With `COc1ccc2c(c1OC)C(=O)N(C(C)C(=O)O)C2=O` (stereo not drawn), the “activity, negative = inhibition” value is 4.35%.
As for `CC(C)c1nnc(NC(=O)c2sc3ccccc3c2Cl)s1`, the concentration at half-maximal activity (AC50) is 10 µM (active).
`CSc1nnc(-c2sc(-c3ccccc3)nc2C)n1C`: the concentration at half-maximal activity (AC50) was 11.2 µM (active).
Turning to `FC(F)(F)c1cc(CN2CCC3(CCNCC3)CC2)cc(C(F)(F)F)c1`, the “activity, negative = inhibition” value is -9.83%.
As for `CCN1C(=O)/C(=C2\SC(=S)N(CCCOC)C2=O)c2ccccc21`, the AC50 is 1.58 µM (active).
As for `c1ccc2nc(C3=NCCN3)ccc2c1`, the concentration at half-maximal activity (AC50) was 5.01 µM (active) and 794 nM (active).
As for `COc1cc(-c2ccc(N=Nc3ccc4c(S(=O)(=O)O)cc(S(=O)(=O)O)c(N)c4c3O)c(OC)c2)ccc1N=Nc1ccc2c(S(=O)(=O)O)cc(S(=O)(=O)O)c(N)c2c1O`, the AC50 is 12.6 µM (active).
Regarding `CCOC(=O)/C(C#N)=C\c1ccc(OCC(=O)Nc2ccc(C)cc2C)c(OC)c1`, the “activity, negative = inhibition” value is -9.06%.
Same read-out and setting: with `O=C(c1ccncc1)N1CCC2(CCN(Cc3ccncc3)CC2)CC1` the figure was -7.78%.
Consider `Cc1noc(C)c1-c1nc(N2CCOCC2)c2ccccc2n1`, for which the half-maximal activity concentration (AC50) is 0.316 µM (active).
On to `Cc1noc(C)c1-c1nccc(N(C)C)n1`, for which the AC50 was 0.631 µM (active).
As for `FC(F)(F)c1cccc(-c2nc3nc(Cl)c(Cl)nc3[nH]2)c1`, the half-maximal activity concentration (AC50) was 0.398 µM (active).
With `c1ccc(-c2ccc(N3CC[C@@]4(CCCNC4)C3)cc2)cc1`, the AC50 was 12.6 µM (active).
On to `Cc1ccccc1C(C(=O)NCc1ccccc1)N(Cc1ccco1)C(=O)c1ccccn1` (stereo not drawn), for which the “activity, negative = inhibition” value is -0.421%.
Still for that read-out and setting: with `CO[C@H]1COC(=O)CCC[C@H](C)[C@H](OC)COC(=O)C/C=C\[C@@H]1C` the figure was -3.93% [at 11.4 µM]; with `Cc1cccc(NS(=O)(=O)c2c(C)n[nH]c2C)c1`, -19.9%.
As to `CCOc1cccc(OCCCNCCCOC)c1`, the AC50 is 8.91 µM (active).
On the same count and under the same terms, to `CCCCCn1c(=O)c(C(=O)c2ccccc2)nc2ccccc21` belongs 0.708 µM (active).
In the case of `CCCCCCCCCCCCCCC[C@H](O)[C@H](N)CO`, the “activity, negative = inhibition” value was -4.79%.
As for `Cc1ccccc1-c1nc(NC2CC2)c2ccccc2n1`, the AC50 is 0.501 µM (active).
With `COC(=O)C(NNc1ccccc1)(NC(=O)c1ccccc1F)C(F)(F)F` (stereo not drawn), the “activity, negative = inhibition” value is -22.2%.
Consider `CCOC(=O)C1=C(CSc2nc3ccccc3s2)NC(=O)NC1c1cc(C)ccc1C` (stereo not drawn), for which the “activity, negative = inhibition” value was -22.3%.
Turning to `CCNS(=O)(=O)c1ccc(NS(C)(=O)=O)cc1`, the “activity, negative = inhibition” value was -6.6%.
On to `CCS(=O)(=O)c1ccc2c(c1)N(S(C)(=O)=O)CC(C(=O)NCCOC)O2` (stereo not drawn), for which the “activity, negative = inhibition” value is 2.25%.
Consider `CCS(=O)(=O)N1CCC(C(=O)NCC2CCCO2)CC1` (stereo not drawn), for which the “activity, negative = inhibition” value is -7.48%.
In the case of `Cc1ccc(NC(=O)CSc2nnc(-c3ccncc3)o2)cc1`, the “activity, negative = inhibition” value is -19.3%.
For `COc1ccc(C(=O)NCc2ccc(-c3nc4ccccc4s3)cc2)cc1`, the AC50 was 3.16 µM (active).
`Cc1ccc(S(=O)(=O)N[C@H](C(=O)O)C(C)C)cc1`: the activity, negative = inhibition is -11% [at 11.4 µM].
With `O=C(N/N=C/c1ccc(Sc2nc3ccccc3s2)c([N+](=O)[O-])c1)c1ccccn1`, the “activity, negative = inhibition” value was -13.5%.
Turning to `CC(C)=CCC/C(C)=C/CO/N=C1/[C@H]2O[C@@H]2[C@@H](O)[C@H]2[C@H]1CCn1c(=O)n(Cc3cc4c(cc3Cl)OCO4)c(=O)n12`, the “activity, negative = inhibition” value is -2.22% [at 11.4 µM].
In the case of `CCOC(=O)c1[nH]c2cc3c(cc2c1NC(=O)CN1CCc2ccccc2C1)OCO3`, the AC50 is 2.82 µM (active).
For the compound `CCOc1ccc(C(F)(F)F)cc1NC(=O)c1ccc(OC)c([N+](=O)[O-])c1`, the half-maximal activity concentration (AC50) is 3.55 µM (active).
In the case of `Cn1c(CNS(=O)(=O)c2ccc(F)cc2)n[nH]c1=S`, the “activity, negative = inhibition” value was 3.12%.
Turning to `COc1ccc(C(=O)c2ccccc2)c(O)c1`, the AC50 is 1.58 µM (active).
With `COc1ccc(OC)c(NC(=O)[C@H]2CC=CC[C@H]2C(=O)O)c1`, the “activity, negative = inhibition” value is -20.7%.
As for `Cc1ccc2c(CC(=O)OCc3cc(=O)n4c(n3)sc3ccccc34)coc2c1`, the AC50 is 8.91 µM (active).
As for `COc1ccc(CCN=CC2=C(O)CC(C)(C)CC2=O)cc1`, the “activity, negative = inhibition” value was -18.3%.
As for `COc1ccc(C(=O)Nc2ccc(C(=O)OCC(=O)c3ccccc3)cc2)cc1`, the “activity, negative = inhibition” value is -1.73%.
For `CCOc1ccc(C(=O)Nc2ccccc2N2CCCC2)cc1`, the concentration at half-maximal activity (AC50) was 2.82 µM (active).
As for `COc1ccc(OC)c(CNC(=O)CCNC(=O)Cn2ccc3ccccc3c2=O)c1`, the “activity, negative = inhibition” value is -21.6%.
Consider `C/C(=N/O)c1ccc2cc(Br)c3ccccc3c2c1`, for which the activity, negative = inhibition is -13.6% [at 2.29 µM].
For the compound `C=CCOc1c(Br)cc(CNc2ccc(NC(=O)C(C)C)c(OC)c2)cc1OC`, the AC50 was 15.8 µM (active).
Consider `Cc1cc(NC(=O)C2CCCCC2)nc2c1c(=O)oc1ccccc12`, for which the AC50 was 3.16 µM (active).
On to `CCOC(=O)C(NC(C)=O)C(OC(C)=O)c1cccc(N(CCO)CCO)c1` (stereo not drawn), for which the “activity, negative = inhibition” value is -4.35%.
With `CC1(C)S[C@@H]2[C@H](NC(=O)C(N)c3ccccc3)C(=O)N2[C@H]1C(=O)O` (stereo partly drawn), the activity, negative = inhibition is -0.0503% [at 25.6 µM].

For orientation: AC50 means the midpoint of the concentration-response curve, whichever way the signal moves.

Source of the values: PubChem BioAssay AID1851 (National Center for Advancing Translational Sciences (NCATS), 2009).
